This is an account of results in PubChem BioAssay (EPA / NIEHS).

As a reminder, the AC50 is the concentration at which the activity in the assay is half-maximal.

Test [1] is described as follows: ATG_E_Box_CIS: Attagene CIS-FACTORIAL HepG2 Assay for human Enhancer Box (E-box) (AID 2282936). The note with it: HepG2 E-box cis-reporter transcription, actives raise or lower the signal. In short, it runs like this: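 DMSO served as negative control and baseline for bidirectional fitting. Human hepatoma HepG2 cells, transiently transfected with cis-reporter constructs, were dosed 24 h; reporter mRNA read by RT-PCR and capillary electrophoresis.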

Test [2] can be described thus: ATG_M_61_CIS: Attagene CIS-FACTORIAL HepG2 Assay for M61 Transcription Factor (Internal Marker) (AID 2282937). The note with it: HepG2 Attagene CIS-FACTORIAL M61 internal marker reporter; actives raise or lower the signal. The method, boiled down: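 Endogenous transcription factor activity in HepG2 is read through transiently transfected cis-element reporter units. After 24 h dosing, RNA undergoes reverse transcription, PCR and primer extension with 6-FAM before capillary electrophoresis; DMSO-referenced bidirectional fit.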

Test [3] in a line: ATG_EGR_CIS: Attagene CIS-FACTORIAL HepG2 Assay for human Early Growth Response 1 (EGR1) (AID 2282938). The conditions noted are these: HepG2 Attagene CIS-FACTORIAL EGR reporter mRNA; actives raise or lower the signal. In short, it runs like this: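 Activity is taken as induction or loss of reporter mRNA versus DMSO, fitted bidirectionally. Transcripts from cis-regulated reporter units in transiently transfected HepG2 were measured after 24 h by RT-PCR with capillary electrophoresis.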

The nature of test [4]: ATG_M_19_CIS: Attagene CIS-FACTORIAL HepG2 Assay for M19 Transcription Factor (Internal Marker) (AID 2282939). The note with it: HepG2 Attagene CIS-FACTORIAL M19 internal marker reporter; actives raise or lower the signal. The method, boiled down: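 Chemical-treated HepG2 (24 h) with MRTU constructs; reporter transcripts detected by fluorescent RT-PCR fragment analysis on capillary electrophoresis. Internal background marker, DMSO as baseline.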

Test [5] is described as follows: ATG_Ets_CIS: Attagene CIS-FACTORIAL HepG2 Assay for human Erythroblast Transformation Specific (ETS) (AID 2282941). The conditions noted are these: HepG2 ETS cis-reporter transcription, actives raise or lower the signal. In short, it runs like this: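 Human HepG2 hepatoma cells were transiently transfected with promoter-driven reporter constructs and treated for 24 hours. Reporter transcripts were quantified by RT-PCR with fluorescent primer extension; bidirectional curve fitting used DMSO as reference.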

The target in test [6] is Hepatocyte nuclear factor 3-beta (Homo sapiens) (UniProt Q9Y261). Briefly: ATG_FoxA2_CIS: Attagene CIS-FACTORIAL HepG2 Assay for human Forkhead box A2 (FOXA2) (AID 2282942). The conditions noted are these: HepG2 cis-reporter transcription factor activity, 24 h; actives raise or lower the signal. In short, it runs like this:
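Reporter transcript induction is measured by fluorescence after capillary electrophoresis of RT-PCR products from HepG2 cells exposed 24 h. Cis-regulated reporter units report endogenous factor activity; curves fitted both directions against DMSO.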

A short description of test [7]: ATG_FoxO_CIS: Attagene CIS-FACTORIAL HepG2 Assay for human Forkhead box O (FoxO) (AID 2282943). The note with it: HepG2 Attagene cis-reporter, FoxO element, mRNA; actives raise or lower the signal. In short, it runs like this: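 HepG2, transient MRTU transfection (cis element, endogenous TFs). Dose 24 h. TriZol RNA → oligo(dT) RT → PCR → 6-FAM primer extension → HpaI cut → CE. Gain/loss vs DMSO.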

A short description of test [8]: ATG_GATA_CIS: Attagene CIS-FACTORIAL HepG2 Assay for human GATA Binding Protein (AID 2282944). The note with it: HepG2 GATA cis-element reporter, Attagene multiplex mRNA; actives raise or lower the signal. In short, it runs like this: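 Transfected cis-reporter HepG2 cells were treated with chemicals for 24 hours. Total RNA was then converted to cDNA, amplified with reporter-specific primers and analysed by fluorescent capillary electrophoresis, using DMSO-treated wells as baseline.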

The nature of test [9]: ATG_GLI_CIS: Attagene CIS-FACTORIAL HepG2 Assay for human Zinc Finger Protein GLI1 (AID 2282945). The conditions noted are these: HepG2, Attagene cis-factorial reporter mRNA, GLI element; actives raise or lower the signal. In short, it runs like this: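 Bidirectional curve fits relative to DMSO, using reporter mRNA levels from RT-PCR plus capillary electrophoresis. Cells were HepG2 transiently carrying cis-regulated reporter constructs, harvested 24 h after dosing.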

The nature of test [10]: ATG_GRE_CIS: Attagene CIS-FACTORIAL HepG2 Assay for human Glucocorticoid Response Elements (GRE) (AID 2282947). The note with it: HepG2 GRE cis-reporter, Attagene multiplex mRNA; actives raise or lower the signal. The method, boiled down: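 Assay uses human hepatoma HepG2 cells transfected with cis-promoter reporter units, exposed 24 h. mRNA from reporters detected by RT-PCR plus capillary electrophoresis; DMSO serves as negative control and baseline.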

The nature of test [11]: ATG_ISRE_CIS: Attagene CIS-FACTORIAL HepG2 Assay for human Interferon Regulatory Factor 1 (IRF1) binding to an Interferon-Stimulated Response Element (ISRE) (AID 2282948). The note with it: HepG2 ISRE cis-reporter (Attagene), mRNA transcription readout; actives raise or lower the signal. In short, it runs like this: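 Cell-based cis-reporter assay; HepG2; 24 h exposure; reporter mRNA by RT-PCR plus capillary electrophoresis fluorescence; activity in either direction scored relative to DMSO.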

The nature of test [12]: ATG_M_32_CIS: Attagene CIS-FACTORIAL HepG2 Assay for M32 Transcription Factor (Internal Marker) (AID 2282949).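 Also: background control marker of the multiplexed CIS panel rather than a real target.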 The conditions noted are these: HepG2 Attagene cis-factorial M32 reporter, mRNA; actives raise or lower the signal. The method, boiled down: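 Internal background marker read-out: RT-PCR/capillary electrophoresis fluorescence of reporter transcripts from transiently transfected HepG2 cells after 24 h chemical exposure. Activity fitted bidirectionally relative to DMSO negative control.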

Test [13] can be described thus: ATG_M_06_CIS: Attagene CIS-FACTORIAL HepG2 Assay for M06 Transcription Factor (Internal Marker) (AID 2282950). The note with it: HepG2 Attagene CIS-FACTORIAL M06 internal marker reporter; actives raise or lower the signal. In short, it runs like this:
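Cells (HepG2, transiently carrying cis-driven reporter units) receive chemical for 24 h before RNA isolation. Reporter cDNA is PCR-amplified, FAM-labelled by primer extension, HpaI-digested and sized on a capillary analyser.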

In test [14] the target is Hepatocyte nuclear factor 6 (Homo sapiens) (UniProt Q9UBC0). Put plainly: ATG_HNF6_CIS: Attagene CIS-FACTORIAL HepG2 Assay for human Hepatocyte Nuclear Factor 6 (HNF6) (AID 2282952). The conditions noted are these: HepG2 Attagene cis-factorial HNF6 reporter transcription; actives raise or lower the signal. In short, it runs like this: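 Reporter mRNA induction or loss in HepG2 after 24 h exposure; transient cis-MRTU transfection; fragments quantified by capillary electrophoresis; bidirectional analysis, DMSO as negative control.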

The target of test [15] is Heat shock factor protein 1 (Homo sapiens) (UniProt Q00613). Briefly: ATG_HSE_CIS: Attagene CIS-FACTORIAL HepG2 Assay for human Heat Shock Transcription Factor 1 (HSE) (AID 2282953). The note with it: HepG2 HSE cis-reporter, Attagene RNA transcription; actives raise or lower the signal. In short, it runs like this:
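Liver-derived HepG2 cells carry transiently introduced multiple reporter units governed by cis promoters. Reporter RNA measured 24 h post-dose through reverse transcription, PCR amplification, fluorescent labelling and capillary electrophoresis, normalised to DMSO.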

Test [16] can be described thus: ATG_MRE_CIS: Attagene CIS-FACTORIAL HepG2 Assay for human Metal Responsive Element (MRE) (AID 2282954). The conditions noted are these: HepG2 MRE cis-reporter transcription, Attagene multiplex; actives raise or lower the signal. In short, it runs like this:
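After a 24 h chemical exposure, transiently transfected HepG2 cells yield RNA whose reporter sequences are amplified, FAM-labelled and sized by capillary electrophoresis. Curves are fitted bidirectionally relative to DMSO.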

The nature of test [17]: ATG_PBREM_CIS: Attagene CIS-FACTORIAL HepG2 Assay for human Phenobarbital-responsive Enhancer Module (PBREM) (AID 2282955). The conditions noted are these: HepG2 PBREM cis-reporter, Attagene multiplexed transcription; actives raise or lower the signal. The method, boiled down:
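Cells were transfected with cis-element reporter units and treated for 24 h, after which RNA was extracted and reporter transcripts measured by RT-PCR and capillary electrophoresis.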

Test [18] is described as follows: ATG_ERE_CIS: Attagene CIS-FACTORIAL HepG2 Assay for Estrogen Response Element (ERE) (AID 2282940). The note with it: HepG2 ERE cis-reporter, Attagene RNA transcript; actives raise or lower the signal. In short, it runs like this: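 Human liver cells (HepG2) bearing transiently transfected, promoter-regulated reporter units were exposed 24 h. Reporter mRNA induction was detected by capillary electrophoresis of labelled RT-PCR products and fitted bidirectionally to DMSO.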

The target of test [19] is Bile acid receptor (Homo sapiens) (UniProt Q96RI1). Put plainly: ATG_IR1_CIS: Attagene CIS-FACTORIAL HepG2 Assay for human Nuclear Receptor Subfamily 1 Group H Member 4 (NR1H4), IR1 submotif (AID 2282946). The conditions noted are these: IR1 reporter transcription, actives raise or lower the signal. In short, it runs like this:
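Cells (human HepG2) carry transiently transfected cis-promoter reporter transcription units. Compounds are incubated 24 h, total RNA is reverse-transcribed and amplified, and labelled fragments are resolved by capillary electrophoresis. Curves use DMSO as baseline.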

Test [20] concerns the target Hypoxia-inducible factor 1-alpha (Homo sapiens) (UniProt Q16665). Briefly: ATG_HIF1a_CIS: Attagene CIS-FACTORIAL HepG2 Assay for human Hypoxia Inducible Factor 1 (HIF1A) (AID 2282951). The conditions noted are these: HepG2 Attagene cis-factorial HIF1a reporter transcription; actives raise or lower the signal. The method, boiled down: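 Fluorescence intensity of capillary-separated, 6-FAM-labelled reporter amplicons gives mRNA induction in HepG2 cells carrying transfected cis-promoter reporter units; cells exposed 24 h, responses fitted up or down from DMSO.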

Molecules are shown by their SMILES. Where a structure was tested more than once in an assay, its records may differ in their call. The source made the active and inactive calls. The calls were made as follows: active = hit-call score of the fitted dose curve at least 0.9, where 1 is the maximum; inactive = score below 0.9.

Sequence of Hypoxia-inducible factor 1-alpha (Homo sapiens) (Q16665 whole entry, looked up): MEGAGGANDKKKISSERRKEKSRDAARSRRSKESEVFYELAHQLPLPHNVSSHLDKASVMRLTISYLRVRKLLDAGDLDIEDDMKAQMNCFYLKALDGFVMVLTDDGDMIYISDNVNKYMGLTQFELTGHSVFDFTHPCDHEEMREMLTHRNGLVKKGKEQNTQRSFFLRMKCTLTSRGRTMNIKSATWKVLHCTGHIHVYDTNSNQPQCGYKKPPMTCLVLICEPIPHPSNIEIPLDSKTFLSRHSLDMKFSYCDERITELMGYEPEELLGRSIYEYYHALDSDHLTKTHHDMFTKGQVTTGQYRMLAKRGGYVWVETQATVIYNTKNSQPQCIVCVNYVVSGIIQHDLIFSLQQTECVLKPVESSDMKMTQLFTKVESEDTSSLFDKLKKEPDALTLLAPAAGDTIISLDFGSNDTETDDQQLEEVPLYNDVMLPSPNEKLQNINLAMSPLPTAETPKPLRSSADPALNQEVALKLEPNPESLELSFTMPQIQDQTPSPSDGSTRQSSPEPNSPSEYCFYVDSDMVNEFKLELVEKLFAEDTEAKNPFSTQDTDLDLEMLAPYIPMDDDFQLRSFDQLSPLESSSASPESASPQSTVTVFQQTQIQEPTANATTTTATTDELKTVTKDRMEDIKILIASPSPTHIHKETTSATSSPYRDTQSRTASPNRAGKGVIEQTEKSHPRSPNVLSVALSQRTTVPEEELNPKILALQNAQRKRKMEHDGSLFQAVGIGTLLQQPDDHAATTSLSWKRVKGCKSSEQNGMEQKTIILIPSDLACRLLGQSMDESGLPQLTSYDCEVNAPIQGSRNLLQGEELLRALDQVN
Sequence of Heat shock factor protein 1 (Homo sapiens) (Q00613 whole entry, looked up): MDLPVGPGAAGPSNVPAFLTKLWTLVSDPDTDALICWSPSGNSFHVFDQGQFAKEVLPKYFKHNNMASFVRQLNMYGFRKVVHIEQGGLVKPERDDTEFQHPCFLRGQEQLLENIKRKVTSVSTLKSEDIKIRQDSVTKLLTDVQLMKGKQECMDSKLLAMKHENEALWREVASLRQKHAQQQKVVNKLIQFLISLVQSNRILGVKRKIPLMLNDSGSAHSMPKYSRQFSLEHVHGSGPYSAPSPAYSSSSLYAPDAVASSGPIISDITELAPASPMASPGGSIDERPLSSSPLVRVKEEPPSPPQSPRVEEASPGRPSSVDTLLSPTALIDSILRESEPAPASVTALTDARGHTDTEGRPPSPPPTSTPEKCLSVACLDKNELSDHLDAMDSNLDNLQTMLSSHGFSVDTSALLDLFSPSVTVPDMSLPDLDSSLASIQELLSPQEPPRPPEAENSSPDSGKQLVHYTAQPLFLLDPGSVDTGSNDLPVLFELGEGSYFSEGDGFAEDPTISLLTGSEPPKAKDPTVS
Sequence of Bile acid receptor (Homo sapiens) (Q96RI1 whole entry, looked up, the tested form may be a part): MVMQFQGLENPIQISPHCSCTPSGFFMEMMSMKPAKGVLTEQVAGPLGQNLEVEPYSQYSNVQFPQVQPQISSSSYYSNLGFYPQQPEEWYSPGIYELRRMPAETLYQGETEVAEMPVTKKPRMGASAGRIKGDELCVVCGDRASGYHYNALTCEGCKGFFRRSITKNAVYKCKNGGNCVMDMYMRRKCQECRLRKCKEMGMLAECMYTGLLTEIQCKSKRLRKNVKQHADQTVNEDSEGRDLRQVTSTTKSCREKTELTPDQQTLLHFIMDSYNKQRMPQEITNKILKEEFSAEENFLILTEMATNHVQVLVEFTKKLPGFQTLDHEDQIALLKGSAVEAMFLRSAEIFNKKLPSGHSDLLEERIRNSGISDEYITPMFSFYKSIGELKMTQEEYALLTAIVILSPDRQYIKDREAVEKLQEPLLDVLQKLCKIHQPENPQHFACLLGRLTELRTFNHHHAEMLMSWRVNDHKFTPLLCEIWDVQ
Sequence of Hepatocyte nuclear factor 3-beta (Homo sapiens) (Q9Y261 whole entry, looked up): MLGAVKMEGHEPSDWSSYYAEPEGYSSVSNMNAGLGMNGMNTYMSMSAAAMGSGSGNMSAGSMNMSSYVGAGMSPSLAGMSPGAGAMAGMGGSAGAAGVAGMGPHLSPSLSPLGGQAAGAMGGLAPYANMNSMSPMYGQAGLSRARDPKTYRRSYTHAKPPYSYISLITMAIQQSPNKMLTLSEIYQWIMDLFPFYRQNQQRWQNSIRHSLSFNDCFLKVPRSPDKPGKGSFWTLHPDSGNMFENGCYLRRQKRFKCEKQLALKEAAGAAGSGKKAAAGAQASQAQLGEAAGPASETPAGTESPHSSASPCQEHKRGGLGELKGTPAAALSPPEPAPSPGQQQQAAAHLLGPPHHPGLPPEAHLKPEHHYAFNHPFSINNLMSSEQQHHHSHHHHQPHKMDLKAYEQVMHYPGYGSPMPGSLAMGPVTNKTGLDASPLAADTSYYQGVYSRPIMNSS
Sequence of Hepatocyte nuclear factor 6 (Homo sapiens) (Q9UBC0 whole entry, looked up, the tested form may be a part): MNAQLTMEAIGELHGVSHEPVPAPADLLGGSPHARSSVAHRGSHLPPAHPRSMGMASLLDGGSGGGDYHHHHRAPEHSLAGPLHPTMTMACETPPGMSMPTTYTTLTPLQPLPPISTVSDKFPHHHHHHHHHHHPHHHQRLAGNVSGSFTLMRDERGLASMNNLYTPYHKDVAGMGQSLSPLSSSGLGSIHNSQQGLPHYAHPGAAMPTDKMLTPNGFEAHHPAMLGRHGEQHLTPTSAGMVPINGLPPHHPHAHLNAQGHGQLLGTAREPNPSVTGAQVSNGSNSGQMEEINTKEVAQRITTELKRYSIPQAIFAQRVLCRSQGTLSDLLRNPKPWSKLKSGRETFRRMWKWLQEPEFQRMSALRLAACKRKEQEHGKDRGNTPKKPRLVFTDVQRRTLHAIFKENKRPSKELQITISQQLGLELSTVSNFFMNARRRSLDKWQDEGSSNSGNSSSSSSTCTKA

As for `C[C@]12CC[C@@H]3c4ccc(O)cc4CC[C@H]3[C@@H]1CC[C@H]2O`, the AC50 was 19.8 µM (active) in test [1], 42 µM (active) in test [3] and 24.8 µM (active) in test [16]. Further, the result in test [1], in test [2], in [3], in test [4], in [5] and in [6] was inactive. In addition, the call in test [7], in test [8], in test [9], in test [10], in test [11] and in test [12] was inactive. Further, the molecule was called inactive in test [13], in test [14], in test [15], in [16] and in test [17].
Consider `c1ccc2ccccc2c1`, for which the result in test [1], in test [2], in test [3], in [18], in test [5] and in test [6] was inactive. Further, the molecule was called inactive in test [8], in test [9], in [19], in test [11], in test [12] and in test [13]. The result in test [20], in [14], in test [15] and in [16] was inactive. The concentration at half-maximal activity (AC50) in test [14] was 100 µM (active).
Turning to `CCN(CC)C(=O)c1cc(S(=O)(=O)Cc2ccccc2)c(N2CCC(c3ccccc3)CC2)cc1N(CC)CCN(C)C`, the result in [1], in [2], in test [3], in test [18], in [5] and in test [6] was inactive. Also, the call in test [7], in [8], in test [9], in test [19], in [10] and in test [11] was inactive. The result in test [12], in test [13], in [14], in [15] and in [17] was inactive. In addition, the concentration at half-maximal activity (AC50) in test [20] and in test [16] was 3.7 µM (active) throughout.
With `COCC(C)OCC(C)OCC(C)O` (centres undefined), the result in test [1], in test [2], in test [3], in test [18], in [5] and in [6] was inactive. The molecule was called inactive in test [7], in test [8], in [9], in test [19], in test [10] and in test [11]. Also, the molecule was classed as inactive in test [12], in test [13], in [20], in test [14], in test [15] and in test [16]. For the same molecule, the result in test [17] was inactive.
For the molecule `CC(C)(O)c1ccc(CNC(=O)c2cccnc2Oc2ccc3nonc3c2)cc1`, the outcome in [1], in test [2], in test [3], in test [18], in [5] and in [6] was inactive. The molecule was called inactive in test [8], in [9], in test [10], in test [11], in test [12] and in test [13]. Further, the molecule was classed as inactive in [20], in test [14], in [15] and in test [16]. In [17], the AC50 is 33.4 µM (active).
On to `CCN(Cc1cccc(S(=O)(=O)O)c1)c1ccc(C(=C2C=CC(=[N+](CC)Cc3cccc(S(=O)(=O)O)c3)C=C2)c2ccccc2S(=O)(=O)[O-])cc1`, for which the outcome in [1], in [2], in test [3], in test [18], in test [5] and in test [6] was inactive. Besides, the call in test [8], in [9], in test [19], in test [11], in [12] and in [13] was inactive. Further, the outcome in [20], in test [14], in test [15], in [16] and in [17] was inactive.
